What all share (test): cell viability relative to vehicle control; higher = less cytotoxic
Holding throughout (conditions): 10 µM

In one test the test system is K562. A digest of the protocol:
(§1)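 CRISPR-edited mutant clones and isogenic wild-type clones from four leukaemia lines were screened against Selleck bioactive, kinase and epigenetic probe libraries, with identity-inconsistent compounds excluded. Each compound was acoustically dispensed at a single 10 µM dose into 384-well plates holding 2000 cells in 50 µL medium per well. After 48 h the supernatant was removed and CellTiter-Glo luminescence was read. Viability was expressed as percent of the on-plate vehicle control and analysed in Genedata Screener.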

The test system of another test is MARIMO. A digest of the protocol: as §1
The next test concerns MOLM14. Summed up:
as §1

The subject of a further test is OCI-AML2. Summed up:
as §1

“And” between values parts separate entries of the source, which are not always exact repeats. Identical values can stand only once. Counter-ions that a name gives are not always drawn.

Experimental findings from the supplement of paper PMC10981050 are described below.

Usually cell viability stands for a read-out of living cells in per cent, often relative to untreated cells. Take `O=C(/C=C/c1ccc(O)cc1)C1=C(O)[C@](O)([C@@H]2O[C@H](CO)[C@@H](O)[C@H](O)[C@H]2O)C(O)=C(/C=C2/C(=O)C(C(=O)/C=C/c3ccc(O)cc3)=C(O)[C@@](O)([C@@H]3O[C@H](CO)[C@@H](O)[C@H](O)[C@H]3O)C2=O)C1=O` [Safflower Yellow]: the cell viability in the test with K562 (SRSF2 genotype: SRSF2 P95H/wt) was 97.2% and 89.1%; in the test on K562 (SRSF2 genotype: SRSF2 wt/wt), 90.4%; with MARIMO (SRSF2 genotype: SRSF2 P95H/wt), 91.5%; in the test on MARIMO (SRSF2 genotype: SRSF2 wt/wt), 98.8%; with MOLM14 (SRSF2 genotype: SRSF2 P95H/wt), 90.4%; in the test on MOLM14 (SRSF2 genotype: SRSF2 wt/wt), 94.9%. The figures for the cell viability in the test on OCI-AML2 (SRSF2 genotype: P95H/wt) and with OCI-AML2 (SRSF2 genotype: wt/wt) were 97.7% and 90.5%, respectively.

For the molecule `C=CC(=O)Nc1cccc(Nc2nc(Nc3ccc(NC4CN(CCF)C4)cc3OC)ncc2C(F)(F)F)c1`, the cell viability in the test on K562 (SRSF2 genotype: SRSF2 P95H/wt) was 55.2% and 53.1%; in the test on K562 (SRSF2 genotype: SRSF2 wt/wt) it was 64.8%; in the test on MARIMO (SRSF2 genotype: SRSF2 P95H/wt) it was 22.3%; with MARIMO (SRSF2 genotype: SRSF2 wt/wt), 19.6%; in the test on MOLM14 (SRSF2 genotype: SRSF2 P95H/wt), 4.64%; in the test with MOLM14 (SRSF2 genotype: SRSF2 wt/wt), 10.4%. In addition, the figures for the cell viability with OCI-AML2 (SRSF2 genotype: P95H/wt) and in the test with OCI-AML2 (SRSF2 genotype: wt/wt) were 12.3% and 17.9%, respectively.

For `CC(C)(C)NC[C@H](O)COc1nsnc1N1CCOCC1` [Timolol Maleate], the cell viability in the test with K562 (SRSF2 genotype: SRSF2 P95H/wt) was 98.8% and 98.3%; in the test on K562 (SRSF2 genotype: SRSF2 wt/wt), 97.4%; with MARIMO (SRSF2 genotype: SRSF2 P95H/wt), 101%; in the test with MARIMO (SRSF2 genotype: SRSF2 wt/wt) it was 106%; in the test with MOLM14 (SRSF2 genotype: SRSF2 P95H/wt), 99.3%; in the test with MOLM14 (SRSF2 genotype: SRSF2 wt/wt), 103%. Further, the cell viability was 103% in the test on OCI-AML2 (SRSF2 genotype: P95H/wt) and 109% with OCI-AML2 (SRSF2 genotype: wt/wt).

`COc1ccc(NC(=O)c2ccc(C(=N)N(C)C)cc2)c(C(=O)Nc2ccc(Cl)cn2)c1` [Betrixaban maleate]: the cell viability with K562 (SRSF2 genotype: SRSF2 P95H/wt) was 96.1% and 95.9%; in the test with K562 (SRSF2 genotype: SRSF2 wt/wt), 89.5%; in the test on MARIMO (SRSF2 genotype: SRSF2 P95H/wt) it was 86.5%; in the test with MARIMO (SRSF2 genotype: SRSF2 wt/wt), 89.9%; in the test on MOLM14 (SRSF2 genotype: SRSF2 P95H/wt), 99.9%; in the test on MOLM14 (SRSF2 genotype: SRSF2 wt/wt) it was 102%. In addition, the cell viability in the test with OCI-AML2 (SRSF2 genotype: P95H/wt) amounted to 81.3%; in the test with OCI-AML2 (SRSF2 genotype: wt/wt), 76.5%.

Turning to `Cc1ccc(-n2sc(=O)n(Cc3ccc(F)cc3)c2=O)cc1`, the cell viability in the test on K562 (SRSF2 genotype: SRSF2 P95H/wt) was 78.6% and 73.5%; in the test on K562 (SRSF2 genotype: SRSF2 wt/wt), 78%; in the test with MARIMO (SRSF2 genotype: SRSF2 P95H/wt) it was 67.2%; in the test with MARIMO (SRSF2 genotype: SRSF2 wt/wt) it was 72.6%; in the test on MOLM14 (SRSF2 genotype: SRSF2 P95H/wt), 47.6%; in the test on MOLM14 (SRSF2 genotype: SRSF2 wt/wt), 61.8%. For the same molecule, the cell viability worked out at 50.6% in the test with OCI-AML2 (SRSF2 genotype: P95H/wt) and 50.9% in the test on OCI-AML2 (SRSF2 genotype: wt/wt).

Regarding `CC(=O)N[C@@H](CS)C(=O)O` [Acetylcysteine], the cell viability with K562 (SRSF2 genotype: SRSF2 P95H/wt) is 101% and 97.9%; in the test with K562 (SRSF2 genotype: SRSF2 wt/wt), 95.6%; with MARIMO (SRSF2 genotype: SRSF2 P95H/wt) it was 97.5%; in the test with MARIMO (SRSF2 genotype: SRSF2 wt/wt) it was 92.6%; in the test with MOLM14 (SRSF2 genotype: SRSF2 P95H/wt), 97%; with MOLM14 (SRSF2 genotype: SRSF2 wt/wt), 97.5%. The cell viability with OCI-AML2 (SRSF2 genotype: P95H/wt) was 102%; with OCI-AML2 (SRSF2 genotype: wt/wt), 98%.

In the case of `CC1(C)C=Cc2cc(-c3coc4cc(O)ccc4c3=O)ccc2O1` [Corylin], the cell viability in the test on K562 (SRSF2 genotype: SRSF2 P95H/wt) was 78.5% and 85.9%; in the test with K562 (SRSF2 genotype: SRSF2 wt/wt) it was 85.4%; with MARIMO (SRSF2 genotype: SRSF2 P95H/wt), 70.9%; in the test on MARIMO (SRSF2 genotype: SRSF2 wt/wt), 69.7%; with MOLM14 (SRSF2 genotype: SRSF2 P95H/wt) it was 97%; in the test with MOLM14 (SRSF2 genotype: SRSF2 wt/wt), 97.4%. Moreover, the figures for the cell viability with OCI-AML2 (SRSF2 genotype: P95H/wt) and in the test on OCI-AML2 (SRSF2 genotype: wt/wt) were 56.4% and 60.8%, respectively.

Consider `N[C@@H](CSC(c1ccccc1)(c1ccccc1)c1ccccc1)C(=O)O`, for which the cell viability in the test with K562 (SRSF2 genotype: SRSF2 P95H/wt) is 43.2% and 34.9%; in the test on K562 (SRSF2 genotype: SRSF2 wt/wt) it was 34.4%; in the test with MARIMO (SRSF2 genotype: SRSF2 P95H/wt), 7.81%; in the test on MARIMO (SRSF2 genotype: SRSF2 wt/wt) it was 4.29%; in the test on MOLM14 (SRSF2 genotype: SRSF2 P95H/wt), 8.53%; with MOLM14 (SRSF2 genotype: SRSF2 wt/wt), 2.73%. The cell viability in the test with OCI-AML2 (SRSF2 genotype: P95H/wt) was 7.71%; in the test with OCI-AML2 (SRSF2 genotype: wt/wt), 11.8%.

For `CC[C@H]1OC(=O)[C@H](C)[C@@H](O[C@H]2C[C@@](C)(OC)[C@@H](O)[C@H](C)O2)[C@H](C)[C@@H](O[C@@H]2O[C@H](C)C[C@H](N(C)C)[C@H]2O)[C@](C)(O)C[C@@H](C)C(=O)[C@H](C)[C@@H](O)[C@]1(C)O` [Erythromycin thiocyanate], the cell viability in the test on K562 (SRSF2 genotype: SRSF2 P95H/wt) was 97.3% and 94.2%; in the test with K562 (SRSF2 genotype: SRSF2 wt/wt) it was 94.6%; in the test on MARIMO (SRSF2 genotype: SRSF2 P95H/wt) it was 82.7%; in the test with MARIMO (SRSF2 genotype: SRSF2 wt/wt) it was 91.9%; in the test on MOLM14 (SRSF2 genotype: SRSF2 P95H/wt), 87.9%; with MOLM14 (SRSF2 genotype: SRSF2 wt/wt), 89.1%. Further, the values for the cell viability with OCI-AML2 (SRSF2 genotype: P95H/wt) and with OCI-AML2 (SRSF2 genotype: wt/wt) were 87% and 90.1%, respectively.
